# Results taken from PubChem BioAssay (NCATS).
# Values joined by “and” are separate entries in the source; they are usually repeats but may differ in a detail not shown here. Equal values may be shown once. Results filed as inconclusive are left out. A call without a number means that no potency is given here. Some structures have more than one record in an assay (separate samples or runs), and their calls can disagree. Active and inactive are the calls of the source. Calls follow the shape of the dose curve; as a rule, active = well fitted curve in the direction sought with a large enough effect; inconclusive = small, poorly fitted or top-dose-only effect, or another doubt; inactive = no such curve, though single readings can be large; an effect the other way counts as inactive or inconclusive.
# Key:
# KB-3-1 = experiment: Cytotoxic Profiling of Annotated Libraries Using Quantitative High-Throughput Screening (AID 1296008); settings: Five cell lines viability, CellTiter-Glo ATP luminescence, 48-72 h; max response: stronger effect = lower value; also: nearly all actives have a fitted effect of over 60% in size
# Procedure, shortened: (§1)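 Cells exposed to compounds for 48 or 72 hr at 37 degrees Celsius. Viability read as ATP-coupled luminescence with CellTiter-Glo after 10 min at room temperature.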
# MCC-26 = experiment: qHTS assay to identify novel small-molecules to repurpose for Merkel cell carcinoma treatment (AID 1296009); settings: MCC and control cell lines, CellTiter-Glo viability, 72 h; series mostly up to 46 µM; also: nearly all actives have a fitted effect of over 60% in size
# Procedure, shortened: (§2)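 CellTiter-Glo luminescence after 72 hr compound exposure at 37 degree celsius gave cell viability. Libraries NPC and MIPE were run as 8- and 11-point dose responses; RLUs normalized to DMSO (negative) and no-cell (cytotoxicity) controls.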
# C33A = experiment: Primary qHTS to identify gynecologic anti-cancer compounds using libraries of approved drugs and bioactive compounds (AID 1345084); settings: Gynecologic cancer cell panel viability, ATPlite luminescence, 48 h; series mostly up to 57.5 µM; also: nearly all actives have a fitted effect of over 55% in size
# Procedure, shortened: (§3)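 Cells, 1,000 per well, plated 16 h, then exposed 48 h at 37 C to compounds. Viability by ATPlite luminescence after 15 min at room temperature.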
# CAOV3 = experiment: as above; settings: Gynecologic cancer cell panel viability, ATPlite luminescence, 48 h; series mostly up to 57.5 µM
# Procedure, shortened: as §3
# Es-2 = experiment: as above; settings: Gynecologic cancer cell panel viability, ATPlite luminescence, 48 h; series mostly up to 57.5 µM
# Procedure, shortened: as §3
# Hek293T [1] = experiment: as above; settings: Gynecologic cancer cell panel viability, ATPlite luminescence, 48 h, control line for the selectivity index; series mostly up to 57.5 µM
# Procedure, shortened: as §3
# JEG-3 = experiment: as above; settings: Gynecologic cancer cell panel viability, ATPlite luminescence, 48 h; series mostly up to 57.5 µM
# Procedure, shortened: as §3
# OV90 = experiment: as above; settings: Gynecologic cancer cell panel viability, ATPlite luminescence, 48 h; series mostly up to 57.5 µM
# Procedure, shortened: as §3
# NIH3T3 [2] = experiment: Cytotoxic Profiling of Annotated Libraries Using Quantitative High-Throughput Screening (AID 1296008); settings: Five cell lines viability, CellTiter-Glo ATP luminescence, 48-72 h; max response: stronger effect = lower value; also: nearly all actives have a fitted effect of over 60% in size
# Procedure, shortened: as §1
# MCC-13 = experiment: qHTS assay to identify novel small-molecules to repurpose for Merkel cell carcinoma treatment (AID 1296009); settings: MCC and control cell lines, CellTiter-Glo viability, 72 h; series mostly up to 46 µM; also: nearly all actives have a fitted effect of over 60% in size
# Procedure, shortened: as §2
# MKL-2 = experiment: as above; settings: MCC and control cell lines, CellTiter-Glo viability, 72 h; series mostly up to 46 µM
# Procedure, shortened: as §2
# CASKI = experiment: Primary qHTS to identify gynecologic anti-cancer compounds using libraries of approved drugs and bioactive compounds (AID 1345084); settings: Gynecologic cancer cell panel viability, ATPlite luminescence, 48 h; series mostly up to 57.5 µM; also: nearly all actives have a fitted effect of over 55% in size
# Procedure, shortened: as §3
# HeLa = experiment: as above; settings: Gynecologic cancer cell panel viability, ATPlite luminescence, 48 h; series mostly up to 57.5 µM
# Procedure, shortened: as §3
# MKL-1 = experiment: qHTS assay to identify novel small-molecules to repurpose for Merkel cell carcinoma treatment (AID 1296009); settings: MCC and control cell lines, CellTiter-Glo viability, 72 h; series mostly up to 46 µM; also: nearly all actives have a fitted effect of over 60% in size
# Procedure, shortened: as §2
# UISO = experiment: as above; settings: MCC and control cell lines, CellTiter-Glo viability, 72 h; series mostly up to 46 µM
# Procedure, shortened: as §2
# WaGa = experiment: as above; settings: MCC and control cell lines, CellTiter-Glo viability, 72 h; series mostly up to 46 µM
# Procedure, shortened: as §2
# PA-1 = experiment: Primary qHTS to identify gynecologic anti-cancer compounds using libraries of approved drugs and bioactive compounds (AID 1345084); settings: Gynecologic cancer cell panel viability, ATPlite luminescence, 48 h; series mostly up to 57.5 µM; also: nearly all actives have a fitted effect of over 55% in size
# Procedure, shortened: as §3
# HACAT = experiment: qHTS assay to identify novel small-molecules to repurpose for Merkel cell carcinoma treatment (AID 1296009); settings: MCC and control cell lines, CellTiter-Glo viability, 72 h; at 44.8 µM (top of the series) unless noted; also: nearly all actives have a fitted effect of over 60% in size
# Procedure, shortened: as §2
# HEK293T [3] = experiment: as above; settings: MCC and control cell lines, CellTiter-Glo viability, 72 h; at 44.8 µM (top of the series) unless noted
# Procedure, shortened: as §2
# NIH3T3 [4] = experiment: as above; settings: MCC and control cell lines, CellTiter-Glo viability, 72 h; series mostly up to 44.8 µM
# Procedure, shortened: as §2
# Potency is read from the fitted curve at half-maximal effect.
structure (smiles),measurement,setting,value
COc1ccc(-c2nc3ccc(C4=NNC(=O)CC4C)cc3[nH]2)cc1 (centres undefined),max response,KB-3-1,-4.82% (inactive)
same,Potency,MCC-26,inactive
same,Potency,C33A,inactive
same,Potency,CAOV3,17.8 µM (active) and inactive
same,Potency,Es-2,inactive
same,Potency,Hek293T [1],inactive
same,Potency,JEG-3,inactive
same,Potency,OV90,inactive
Fc1ccc(CNc2ncnc3ccc(F)cc23)cc1,max response,NIH3T3 [2],-22.4% (inactive)
same,Potency,MCC-13,inactive
same,Potency,MKL-2,inactive
same,Potency,CASKI,inactive
same,Potency,Es-2,inactive
same,Potency,HeLa,inactive
same,Potency,JEG-3,inactive
Cc1cc(-c2ncc(CC(=O)Nc3ccc(-c4cnccn4)cn3)cc2C)ccn1,max response,NIH3T3 [2],-16.2% (inactive) and -6.07% (inactive)
same,Potency,MCC-13,inactive
same,Potency,MCC-26,inactive
same,Potency,CAOV3,inactive
same,Potency,CASKI,inactive
same,Potency,HeLa,inactive
same,Potency,JEG-3,inactive
same,Potency,OV90,inactive
c1ccc(-c2oc3ncnc(NC[C@@H]4CCCO4)c3c2-c2ccccc2)cc1,Potency,NIH3T3 [2],14.6 µM (active)
same,Potency,MCC-13,inactive
same,Potency,MCC-26,inactive
same,Potency,MKL-1,inactive
same,Potency,MKL-2,inactive
same,Potency,UISO,inactive
same,Potency,WaGa,inactive
same,Potency,C33A,inactive
same,Potency,CASKI,inactive
same,Potency,Es-2,inactive
same,Potency,HeLa,inactive
same,Potency,Hek293T [1],inactive
same,Potency,JEG-3,inactive
same,Potency,OV90,inactive
same,Potency,PA-1,inactive
Cc1ccc(C(=O)N(CCCN)[C@@H](c2oc3cc(Cl)ccc3c(=O)c2Cc2ccccc2)C(C)C)cc1,Potency,KB-3-1,0.0008 µM (active)
same,Potency,MCC-13,0.0083 µM (active)
same,Potency,MKL-1,inactive
same,Potency,MKL-2,8.33 µM (active)
same,Potency,WaGa,inactive
COc1ccc2cc1Oc1ccc(cc1)C[C@H]1c3cc(c(OC)cc3CCN1C)Oc1c(OC)c(OC)cc3c1[C@H](C2)N(C)CC3,max response,NIH3T3 [2],-30.2% (inactive)
same,Potency,MCC-13,inactive
C[C@H]1[C@H](O)O[C@@H]2O[C@@]3(C)CC[C@@H]4[C@H](C)CC[C@@H]1[C@@]24OO3,Potency,KB-3-1,20.9 µM (active)
same,Potency,MCC-26,inactive
same,Potency,MKL-1,16.6 µM (active)
same,Potency,MKL-2,10.5 µM (active)
same,Potency,UISO,2.96 µM (active)
same,Potency,WaGa,9.35 µM (active)
C[C@@H]1CC=CC=CC=CC=C[C@@H](O[C@@H]2O[C@H](C)[C@@H](O)[C@H](N)[C@H]2O)C[C@@H]2O[C@](O)(C[C@@H](O)C[C@@H]3O[C@@H]3C=CC(=O)O1)C[C@H](O)[C@@H]2C(=O)O,max response,NIH3T3 [2],4.91% (inactive)
same,Potency,MCC-13,inactive
same,Potency,MCC-26,inactive
same,Potency,MKL-1,inactive
same,Potency,MKL-2,inactive
same,Potency,UISO,inactive
same,Potency,WaGa,inactive
Cc1ccccc1C(=O)c1ccc(Nc2ccc(Br)cc2N)cc1Cl,max response,NIH3T3 [2],-21.7% (inactive)
same,Potency,MCC-13,inactive
same,Potency,MCC-26,inactive
same,Potency,MKL-1,inactive
same,Potency,Es-2,inactive
same,Potency,HeLa,inactive
same,Potency,Hek293T [1],inactive
same,Potency,OV90,inactive
CCNC(=O)c1noc(-c2cc(C(C)C)c(O)cc2O)c1-c1ccc(CN2CCOCC2)cc1,Potency,NIH3T3 [2],264 nM (active) and 51.7 nM (active)
same,Potency,MCC-13,0.209 µM (active)
same,Potency,MKL-2,inactive
same,Potency,UISO,0.166 µM (active)
same,Potency,CAOV3,inactive
same,Potency,JEG-3,inactive
same,Potency,OV90,3.98 µM (active)
same,Potency,PA-1,0.251 µM (active)
COc1ccc2nc3cc(Cl)ccc3c(Nc3cc(CN4CCCC4)c(O)c(CN4CCCC4)c3)c2n1,max response,NIH3T3 [2],-1.17% (inactive)
same,outcome,HACAT,inactive
same,Potency,MCC-13,inactive
same,Potency,MCC-26,inactive
same,Potency,UISO,inactive
same,Potency,WaGa,18.7 µM (active)
CC(C)c1c(C(=O)Nc2ccccc2)c(-c2ccccc2)c(-c2ccc(F)cc2)n1CC[C@H](O)C[C@@H](O)CC(=O)O,max response,NIH3T3 [2],-10.9% (inactive)
same,Potency,MCC-13,inactive
same,Potency,MCC-26,inactive
same,Potency,MKL-1,18.7 µM (active)
same,Potency,MKL-2,10.5 µM (active)
same,Potency,UISO,14.8 µM (active)
same,Potency,WaGa,23.5 µM (active)
CN(C)CCCNC(=O)c1ccc(-c2cc(O)c3ncccc3c2)cc1,max response,NIH3T3 [2],-2.36% (inactive)
same,Potency,MCC-13,inactive
same,Potency,MCC-26,inactive
same,Potency,C33A,inactive
same,Potency,CASKI,inactive
same,Potency,Es-2,inactive
same,Potency,HeLa,inactive
same,Potency,Hek293T [1],inactive
same,Potency,JEG-3,inactive
Cc1cc(OCCCS(C)(=O)=O)cc(C)c1-c1cccc(COc2ccc3c(c2)OC[C@H]3CC(=O)O)c1,max response,NIH3T3 [2],-18.7% (inactive)
same,Potency,MCC-13,inactive
same,Potency,MKL-1,inactive
O=S(=O)(NCCNCC=Cc1ccc(Br)cc1)c1cccc2cnccc12,max response,NIH3T3 [2],-13.9% (inactive)
same,Potency,MCC-26,inactive
same,Potency,MKL-1,20.9 µM (active)
same,Potency,MKL-2,5.26 µM (active)
same,Potency,WaGa,14.8 µM (active)
Fc1ccc(C(c2ccc(F)cc2)N2CCN(CC=Cc3ccccc3)CC2)cc1,Potency,MCC-13,inactive
same,Potency,MCC-26,inactive
same,Potency,MKL-1,inactive
same,Potency,MKL-2,inactive
same,Potency,UISO,inactive
same,Potency,WaGa,inactive
Cc1cccc(-c2[nH]c(C(C)(C)C)nc2-c2ccc3c(c2)OCO3)n1,Potency,NIH3T3 [2],7.43 µM (active)
same,Potency,MKL-1,3.72 µM (active)
same,Potency,MKL-2,0.743 µM (active)
same,Potency,UISO,1.32 µM (active)
same,Potency,WaGa,2.64 µM (active)
C[C@@H]1[C@H](C)CC[C@]2(C(=O)O)CC[C@]3(C)C(=CC[C@@H]4[C@@]5(C)CC[C@H](O)C(C)(C)[C@H]5CC[C@]43C)[C@@H]12,outcome,HACAT,inactive [at 92 µM]
same,outcome,HEK293T [3],inactive [at 92 µM]
same,Potency,MCC-13,inactive
same,Potency,MCC-26,inactive
same,Potency,MKL-2,inactive
same,Potency,NIH3T3 [4],inactive
O=C(Nc1cccc(Cl)c1)Nc1ncc(CCNc2ncnc3ccsc23)s1,Potency,MCC-26,inactive
same,Potency,MKL-1,0.296 µM (active)
same,Potency,MKL-2,inactive
same,Potency,UISO,inactive
CNc1nc(-c2ccc3c(N)n[nH]c3c2)cc(N2C[C@@H](C(=O)NC3CCCCC3)CC[C@@H]2C)n1,Potency,MCC-13,inactive
same,Potency,MCC-26,inactive
same,Potency,MKL-1,inactive
same,Potency,UISO,inactive
same,Potency,WaGa,inactive
CCC(=O)N1CCN(c2ccc(-n3c(=O)ccc4cnc5ccc(-c6cnc7ccccc7c6)cc5c43)cc2C(F)(F)F)CC1,Potency,NIH3T3 [2],33.2 nM (active) and 237 nM (active)
same,Potency,MKL-2,inactive
same,Potency,UISO,0.0469 µM (active)
same,Potency,WaGa,inactive
same,"activity change, negative = cytotoxicity",CAOV3,-22.6% [at 11.6 µM] (inactive)
same,Potency,Es-2,0.141 µM (active)
same,Potency,Hek293T [1],0.1 µM (active)
same,"activity change, negative = cytotoxicity",JEG-3,-16.3% [at 11.6 µM] (inactive)
same,Potency,PA-1,0.126 µM (active)
